What is called inhibition is the change of the read-out against control, counted positive when it falls. As a reminder, the viability is a read-out of living cells in per cent, often relative to untreated cells.

This is an account of results in PubChem BioAssay.

Several values for one entry are separate records, joined by “and”; a condition that tells them apart may be missing. Identical values can stand only once. Activity calls are given as the source filed them.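 How the source made its calls, unless noted: active means luciferase signal above three times the same-plate solvent-only control wells; inactive means the rest.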

The nature of test [1]: suppressors of polyQ aggregation in yeast, 75Q-TubU reporter (AID 1593). Conditions: Yeast 75Q polyglutamine aggregation reporter.
Test [2] in a line: inhibitors of mitochondrial cytochrome c release, biochemical, purified mitochondria (AID 1603).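 Further: mouse liver mitochondria challenged with calcium chloride; signal normalized to the plate average as 100%.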 Conditions: stronger effect = lower value.
Test [3] is described as follows: inhibitors of polyQ protein aggregation (AID 1604). Conditions: polyglutamine-induced protein aggregation inhibition assay; stronger effect = higher value; tested at 2.5 µM.
Test [4] is described as follows: stimulators of nuclear beta-catenin in C2C12, primary screen, imaging, WNT3A-conditioned medium, mouse C2C12, NPC library (AID 1117326; in the data active means nuclear beta-catenin stimulation mostly above about 4.2%, no sharp cut-off; inactive means mostly below about 10%). To be noted: stronger effect = higher value.
Test [5] can be described thus: stimulators of insulin release from INS-1E, primary screen, cell-based, 5 mM glucose, NPC library (AID 1117329;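 active means compound raises insulin release from rat beta cells at 5 mM glucose, no numeric limit stated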). Conditions: rat INS-1E insulin secretion, at 10 µM, stronger effect = higher value.
Test [6] is described as follows: growth inhibition of GSK3B-pretreated HCT116 cells – cell-based, CellTiter-Glo, 0.2 to 20 µM (AID 1117336;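 active means compounds lowering colon cancer cell viability after pretreatment blocking the GSK3B kinase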). To be noted: HCT116 viability after GSK3B inhibitor, at 20 µM, stronger effect = higher value.
Test [7] can be described thus: inhibition of endothelial tube formation, primary screen, imaging, VEGF stimulated, CD31 staining, tube area, NPC library (AID 1117340;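 active means compound that reduces growth-factor-driven endothelial tube area in a mixed cell culture, no cutoff stated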). To be noted: VEGF-stimulated ADSC/ECFC co-culture, at 10 µM, stronger effect = higher value.
Test [8] in a line: glucagon-like peptide 1 release enhancers, primary assay, NCI-H716 cell line, NPC library (AID 1117341;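 active means compound raises GLP1 secretion from the human gut endocrine cells, with no numeric limit stated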). To be noted: NCI-H716 cells, at 10 µM, stronger effect = higher value.
The nature of test [9]: HCT116 colon cancer cell growth inhibition, primary screen, CellTiter-Glo luminescence, NPC library (AID 1117342;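 active means compounds that lower survival of HCT116 colon cancer cells in the luminescence readout, no numeric limit stated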). Conditions: at 20 µM (top of the series).
Test [10] can be described thus: CellTiter-Glo luminescent readout of SW480 viability loss, NPC library primary (AID 1117343;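 active means compounds that lower viability of the colon cancer cells in the luminescence readout, with no numeric limit stated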). To be noted: CellTiter-Glo luminescence; at 20 µM (top of the series). (In general: In ATP-based viability assays light output follows the ATP content of the culture.)
Test [11] in a line: decreased DLD-1 cellular survival, CellTiter-Glo luminescent readout, NPC compound collection, primary HTS (AID 1117346;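 active means compounds that lower survival of DLD-1 colon cancer cells in the luminescence readout, no cutoff given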). To be noted: DLD-1 viability, CellTiter-Glo luminescence; at 20 µM (top of the series).
The target of test [12] is 6-phosphogluconate dehydrogenase, decarboxylating (Homo sapiens) (UniProt P52209). Description: 6PGD enzyme inhibitors, primary screen, biochemical, human, recombinant enzyme, NADPH absorbance (AID 1159550;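 active means at least 20% inhibition of 6-phosphogluconate dehydrogenase activity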). To be noted: recombinant 6PGD, NADPH absorbance 341 nm; at 10 µM; stronger effect = higher value.
Test [13] can be described thus: differential killing of epithelial or mesenchymal cells, primary screen, imaging, PC-3E GFP, TEM4-18 mCherry, co-culture (AID 1345086;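 active means compounds killing one labelled cell type while sparing the other, by normalised counts and ratio limits, not self-fluorescent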;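 on all read-outs here: cells exposed to compound for 72 h before imaging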;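 on red/green cell ratio (normalised): normalised mesenchymal count divided by normalised epithelial count so high means epithelial killing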). Conditions: imaging cell counts, at 1 µM; for red/green cell ratio (normalised): actives lie on both sides.
The test system of test [14] is Aerobactin synthetase IucA (Klebsiella pneumoniae hvKP1). Description: Biochemical IucA enzyme inhibition primary screen of the Spectrum library (AID 1346200; call rule not given here;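 further: 100% = wells without compound and 0% = wells lacking enzyme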). Conditions: malachite green pyrophosphate, A620, at 8 µM, stronger effect = lower value.
Test [15] is described as follows: sensitizers of A549 cells to miR-34 induction, primary screen, imaging, A549 dox-inducible miR-34, nuclei and caspase counts (AID 1347080;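 active means compounds whose cell count with miR-34 switched on is under 0.7 times the count with it off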). To be noted: A549 miR-34 inducible, Hoechst nuclei count, 48 h.
The target in test [16] is Mitogen-activated protein kinase 7 (Homo sapiens) (UniProt Q13164). Description: ERK5 transactivation activators in reporter cells, primary screen, cell-based, HTS (AID 1508626).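 Further: luciferase driven by Gal4-ERK5 fusion binding five Gal4 sites before minimal TATA.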 To be noted: HeLa Gal4-ERK5 transactivation, 18 h, at 5 µM, stronger effect = higher value.
Test [17] in a line: viability rescue of complex I mutant cybrids, primary screen, cell-based, galactose medium, ATP luminescence (AID 1645843;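 active means z-score of at least 1.8 in each of two replicates, scored against plate mean and spread of sample wells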;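 further: positive z means more ATP and so rescue of galactose-driven cybrid death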). Conditions: complex I mutant cybrid cells, 72 h, stronger effect = higher value.
Test [18] is described as follows: liver-stage malaria parasite growth inhibition, primary screen, cell-based, HepG2, luciferase luminescence, HepG2 viability (AID 624349; in the data active means parasite load remaining mostly below about 12%, no sharp cut-off; inactive means mostly above about 10%;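 further: 100% = mean of DMSO negative control wells on the same plate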). Conditions: P. berghei liver stage in HepG2, luciferase luminescence, concentration not given here; parasite load remaining: stronger effect = lower value; viability: measured here: HepG2 viability without parasites.
Test [19] in a line: survival rescue of mitochondrial mutant cells in low glucose, primary screen, MELAS cybrids, Rieske KO mouse fibroblasts, CellTiter-Glo (AID 1508586;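 active means mean z-score across replicates of 1.96 or higher in either the MELAS or the Rieske mutant cell line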;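 further: z relative to plate mean and SD of compound and empty wells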).
For test [20], the target named is NAD(+) hydrolase SARM1 (Homo sapiens) (UniProt Q6SZW1). Description: SARM1 TIR NADase inhibitors, cell lysate, NAD-Glo luminescence (AID 1508614;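 active means compound whose remaining NAD level is above about 45 nM, limit read from the data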). Conditions: SAM-TIR HEK293T lysate NADase, at 1 µM, stronger effect = higher value.
Setting [21] is: measured here: epithelial PC-3E GFP cell survival.
Where [22] appears, read: measured here: mesenchymal TEM4-18 mCherry cell survival.
Setting [23] is: measured here: relative caspase fold change +Dox/-Dox.
The mark [24] stands for this setting: measured here: total cells with miR-34 induction, stronger effect = lower value.
Where [25] appears, read: measured here: total cells without miR-34 induction.
Where [26] appears, read: MELAS cybrid survival, CellTiter-Glo 48 h, stronger effect = higher value.
Setting [27] is: Rieske KO mouse fibroblast survival, CellTiter-Glo 72 h.

Chain of Mitogen-activated protein kinase 7 (Homo sapiens) (Q13164 whole entry, looked up, the tested form may be a part): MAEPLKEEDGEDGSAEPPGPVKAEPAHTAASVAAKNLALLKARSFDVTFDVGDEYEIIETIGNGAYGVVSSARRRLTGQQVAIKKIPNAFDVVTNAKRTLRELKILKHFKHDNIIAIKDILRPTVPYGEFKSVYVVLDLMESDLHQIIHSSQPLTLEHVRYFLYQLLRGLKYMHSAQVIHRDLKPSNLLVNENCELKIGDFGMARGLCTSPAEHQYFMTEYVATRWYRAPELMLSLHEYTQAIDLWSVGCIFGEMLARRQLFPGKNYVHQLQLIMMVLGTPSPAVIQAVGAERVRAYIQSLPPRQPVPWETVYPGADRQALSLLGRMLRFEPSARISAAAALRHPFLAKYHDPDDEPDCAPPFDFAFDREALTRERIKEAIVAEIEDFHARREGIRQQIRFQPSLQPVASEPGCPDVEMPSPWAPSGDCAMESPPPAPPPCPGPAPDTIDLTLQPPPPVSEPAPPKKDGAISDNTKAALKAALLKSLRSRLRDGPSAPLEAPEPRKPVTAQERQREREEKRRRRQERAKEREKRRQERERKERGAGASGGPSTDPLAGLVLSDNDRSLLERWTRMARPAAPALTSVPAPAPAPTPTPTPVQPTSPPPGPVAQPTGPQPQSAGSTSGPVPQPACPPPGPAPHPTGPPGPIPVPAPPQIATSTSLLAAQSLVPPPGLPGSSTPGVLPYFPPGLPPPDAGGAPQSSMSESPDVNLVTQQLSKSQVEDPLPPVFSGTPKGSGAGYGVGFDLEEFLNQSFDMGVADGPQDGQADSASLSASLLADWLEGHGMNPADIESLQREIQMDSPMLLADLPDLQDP
Chain of NAD(+) hydrolase SARM1 (Homo sapiens) (Q6SZW1 whole entry, looked up): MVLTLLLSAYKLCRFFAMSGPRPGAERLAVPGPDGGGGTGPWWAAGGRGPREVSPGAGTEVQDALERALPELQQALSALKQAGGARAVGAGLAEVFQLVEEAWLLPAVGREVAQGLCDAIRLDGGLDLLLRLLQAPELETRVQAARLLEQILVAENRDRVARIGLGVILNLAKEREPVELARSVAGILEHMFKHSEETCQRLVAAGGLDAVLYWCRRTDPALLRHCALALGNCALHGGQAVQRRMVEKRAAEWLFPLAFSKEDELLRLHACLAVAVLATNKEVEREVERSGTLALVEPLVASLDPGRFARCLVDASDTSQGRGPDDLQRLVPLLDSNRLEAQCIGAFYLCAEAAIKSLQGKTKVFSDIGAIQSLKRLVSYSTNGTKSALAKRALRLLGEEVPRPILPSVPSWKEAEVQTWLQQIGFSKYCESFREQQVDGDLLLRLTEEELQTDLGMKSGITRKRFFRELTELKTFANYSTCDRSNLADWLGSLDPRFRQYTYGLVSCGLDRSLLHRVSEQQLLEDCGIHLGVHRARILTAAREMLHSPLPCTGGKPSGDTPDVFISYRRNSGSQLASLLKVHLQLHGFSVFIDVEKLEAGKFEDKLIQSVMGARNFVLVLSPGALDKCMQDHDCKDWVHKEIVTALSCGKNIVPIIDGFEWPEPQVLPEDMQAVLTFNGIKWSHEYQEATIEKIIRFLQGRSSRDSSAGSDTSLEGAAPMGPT
Chain of 6-phosphogluconate dehydrogenase, decarboxylating (Homo sapiens) (P52209 whole entry, looked up): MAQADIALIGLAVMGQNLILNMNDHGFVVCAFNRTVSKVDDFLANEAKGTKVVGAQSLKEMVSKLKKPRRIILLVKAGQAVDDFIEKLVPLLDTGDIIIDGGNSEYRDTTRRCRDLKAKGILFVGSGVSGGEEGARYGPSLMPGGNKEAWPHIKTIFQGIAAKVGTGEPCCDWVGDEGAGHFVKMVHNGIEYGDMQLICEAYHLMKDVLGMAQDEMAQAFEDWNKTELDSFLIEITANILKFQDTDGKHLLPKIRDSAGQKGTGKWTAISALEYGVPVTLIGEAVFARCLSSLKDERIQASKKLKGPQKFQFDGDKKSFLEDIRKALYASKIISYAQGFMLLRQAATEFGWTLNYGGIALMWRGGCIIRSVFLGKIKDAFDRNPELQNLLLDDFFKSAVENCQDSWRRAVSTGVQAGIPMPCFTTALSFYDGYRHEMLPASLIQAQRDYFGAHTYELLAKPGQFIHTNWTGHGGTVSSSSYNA

In [1], `C=C(C)[C@H]1Cc2c(ccc3c2O[C@@H]2COc4cc(OC)c(OC)cc4[C@@H]2C3=O)O1` gave a score of 3.23. In test [2], the cytochrome c release ratio came to 1.15. In test [3], this compound gave an inhibition of aggregation of 33.3%. Also, the nuclear beta-catenin stimulation in [4] (at 10 µM) is 92.8% (active); in test [4] (stimulation, at 2 µM), 43.8%. The insulin secretion stimulation in test [5] is -0.1% (inactive). Further, the viability decrease in [6] was 4.4% (inactive). The tube area decrease in test [7] was 107% (active). The GLP1 secretion stimulation in test [8] is 2.2% (inactive). For the same compound, in test [9], the inhibition of viability is 60.6% (active). The viability decrease (inhibition) in test [10] was 88.3% (active); in test [11], 83.4% (active). For the same compound, the inhibition in [12] is 10.4% (inactive). Also, the red/green cell ratio (normalised) in test [13] is 1.19 (inactive). Besides, the values for the normalised cell number in [13] (setting [21]) and in test [13] (setting [22]) were 0.27 and 0.32, respectively. Further, the activity remaining in test [14] is 92.3% (inactive). The fold change in test [15] (stronger effect = lower value) was 1.11 (inactive); in test [15] (setting [23]), 0.665. For the same compound, the cell count was 1680 in test [15] (setting [24]) and 1510 in test [15] (setting [25]). Moreover, the luciferase signal in [16] was 52 AU (inactive). Moreover, the z-score in test [17] is -1.29 (inactive).

In [1], `NCC(O)c1ccc(O)cc1` (stereo not drawn) yielded a score of 1.11. In test [2], the cytochrome c release ratio was 0.99. The compound further registered an inhibition of aggregation in [3] of 55.6%. Further, in [18], the parasite load remaining is 79.5% (inactive) and 84.6% (inactive). Also, in [18], the viability was 96% and 67.9%. Besides, the nuclear beta-catenin stimulation was -0.4% (inactive) in [4] (at 10 µM) and 0.8% in test [4] (stimulation, at 2 µM). Also, the insulin secretion stimulation in test [5] is -2.1% (inactive). Also, the viability decrease in test [6] is -4.35% (inactive). Besides, the tube area decrease in test [7] is -17.5% (inactive). For the same compound, in [8], the GLP1 secretion stimulation was 1.6% (inactive). Further, the inhibition of viability in test [9] is -5% (inactive). Further, the viability decrease (inhibition) in test [10] is 18.2% (inactive); in test [11], 1.65% (inactive). Besides, in test [12], the inhibition is 8.94% (inactive). Moreover, in [13], the red/green cell ratio (normalised) is 1 (inactive). Also, the normalised cell number is 0.98 in [13] (setting [21]) and 0.97 in test [13] (setting [22]). Moreover, in [14], the activity remaining was 125% (inactive). The z-score in test [19] (setting [26]) is -0.301 (inactive) and 0.485 (inactive); in [19] (setting [27]) it was -0.195 and -0.00807; in test [17], 0.63 (inactive) and -0.045 (inactive). In test [20], the remaining NAD was 10 nM (inactive). Besides, in [16], the luciferase signal was 80 AU (inactive).

Take `CCOP(=S)(OCC)Oc1ccc2c(C)c(Cl)c(=O)oc2c1`: the nuclear beta-catenin stimulation in test [4] (at 10 µM) was 8.6% (inactive); in test [4] (stimulation, at 2 µM) it was 1.6%. Also, the insulin secretion stimulation in test [5] is -1.3% (inactive). The viability decrease in test [6] is -12.5% (inactive). The tube area decrease in [7] is 41% (active). Moreover, in [8], the GLP1 secretion stimulation is 2.3% (inactive). Also, the inhibition of viability in test [9] was -16% (inactive). In addition, the viability decrease (inhibition) in test [10] was -55% (inactive); in [11], -8.8% (inactive). Moreover, the inhibition in test [12] is 6.24% (inactive). In addition, the red/green cell ratio (normalised) in test [13] was 1.09 (inactive). The normalised cell number was found to be 0.91 in test [13] (setting [21]) and 0.99 in [13] (setting [22]). The fold change was 0.908 (inactive) in test [15] (stronger effect = lower value) and 1.03 in test [15] (setting [23]). The cell count worked out at 8520 in [15] (setting [24]) and 9380 in [15] (setting [25]). The remaining NAD in [20] was 10 nM (inactive). Besides, the luciferase signal in [16] was 72 AU (inactive).

In turn, `NC(=O)CN1CCCC1=O` had a score in test [1] of 1.12. In test [2], the cytochrome c release ratio came out at 0.79. In addition, in [3], the inhibition of aggregation came to 1.59%. Also, the nuclear beta-catenin stimulation in test [4] (at 10 µM) is -0.1% (inactive); in [4] (stimulation, at 2 µM), 1.2%. Moreover, the insulin secretion stimulation in test [5] was 0.2% (inactive). Further, in test [6], the viability decrease is -6.65% (inactive). Besides, the tube area decrease in test [7] is -16.1% (inactive). For the same compound, in [8], the GLP1 secretion stimulation is 1.9% (inactive). Further, the inhibition of viability in test [9] is -10.5% (inactive). For the same compound, the viability decrease (inhibition) in test [10] was 10% (inactive); in test [11] it was 0.05% (inactive). The inhibition in test [12] was -18.4% (inactive). Moreover, the red/green cell ratio (normalised) in test [13] is 1.04 (inactive). Also, the normalised cell number in [13] (setting [21]) worked out at 0.91; in test [13] (setting [22]) it was 0.95. The activity remaining in [14] was 112% (inactive). Besides, the z-score is 0.856 (inactive) and 0.336 (inactive) in test [19] (setting [26]); -2.44 and 0.0138 in [19] (setting [27]); 0.785 (inactive) in [17]. Moreover, in test [20], the remaining NAD was 10 nM (inactive). Further, the luciferase signal in test [16] was 44 AU (inactive).
